The assay concerns Inhibin beta A chain (activin A). In words: small molecules binding activin A – biochemical, small-molecule microarray, 635 nm fluorescence scan, primary screen (AID 1107).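 Further: mouse activin A protein probed at 4.33 µg/mL on printed slides; score merges bound-protein fluorescence near 667 nm with spot signal-to-noise.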 The conditions noted are these: INHBA, higher = more signal.
The molecule `N#Cc1ccc(NN2C(C(O)c3ccc(Br)cc3)C=CC3C(=O)N(c4ccccc4)C(=O)C32)cc1` (stereo unspecified) showed a composite z-score of -0.374.

With `CC1CC/C=C\[C@H]2OC34C=CCN(c5ccc(Cl)cc5)C(=O)[C@H]3N(C(C)CO)C(=O)[C@]4(C)C2C(=O)O1` (stereo partly specified), the composite z-score is 0.896.

Molecule `CO[C@H]1O[C@H](CO)[C@@H](OC(=O)Nc2ccc(Br)cc2)[C@@H]2OC(=O)[C@@H](Cc3ccccc3)C/C=C/C[C@H](Cc3ccccc3)C(=O)O[C@@H]12` yielded a composite z-score of 0.517.

Consider `CCOC(=O)C[C@H]1[C@H](OC(=O)c2cc3ccccc3oc2=O)[C@@H](NC(=O)c2ccccc2)c2cc(OCCCO)ccc2N1C(=O)c1ccccc1`, for which the composite z-score stood at 0.225.

The molecule `O=C1OCCC=C[C@H]2OC34C=CCN(c5ccc6ccccc6c5)C(=O)[C@H]3N(CCCO)C(=O)[C@@H]4C12` (stereo partly specified) had a composite z-score of -2.42.

Take `O=C1C2C=CC(C(O)C3CC=CCC3)N(Nc3ccccc3)C2C(=O)N1c1ccccc1` (stereo unspecified): the composite z-score is 1.68.

Molecule `Cc1ccc(S[C@]2(C(=O)NC(C)C)CC(=O)N(Cc3cc(C(F)(F)F)cc(C(F)(F)F)c3)[C@@H]2c2ccc(CO)cc2)cc1` displayed a composite z-score of -0.403.

`CCOC(=O)C[C@H]1[C@H](OC(=O)c2ccccc2-c2ccccc2)[C@@H](NC(=O)c2ccc3ccccc3n2)c2cc(OCCCO)ccc2N1C(=O)Cc1ccc(OC)cc1` registered a composite z-score of 0.711.

`CC(C)c1ccc(NN2C(C(O)c3ccc(C#N)cc3)C=CC3C(=O)N(c4ccccc4)C(=O)C32)cc1` (stereo unspecified) registered a composite z-score of 1.

The molecule `CCC#CCN(Cc1ccccc1Br)[C@H](/C=C/C1CC1)[C@@H](O)Cc1ccccc1` returned a composite z-score of 0.384.

The molecule `C=C[C@@H](OC)[C@H](OC(=O)Nc1ccc(OC)cc1)c1ccc(O)c(F)c1` gave a composite z-score of 1.07.

These data come from PubChem BioAssay.
